# From the supplement of paper PMC8728848
# About 410 targets per protein were measured; listed, in parts, are those with the strongest signals and a random draw of the rest.
# How the values were obtained:
# Assay in all cases: glycan array binding signal (z-score within array); higher = stronger binding
# Details in all cases: glycan notation: IUPAC condensed, linker removed
# [1] = biological target: Fuc(a1-2)Gal(b1-3)GlcNAc(b1-2)Man(a1-3)[Fuc(a1-2)Gal(b1-3)GlcNAc(b1-2)Man(a1-6)]Man(b1-4)GlcNAc(b1-4)GlcNAc
# Summary of the method: (§1)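 From the Consortium for Functional Glycomics database, 3228 arrays were curated, keeping only those whose protein sequence was available. Binding is given as a within-array Z-score averaged across arrays sharing a protein sequence and across linkers. Negative Z-scores can be read as non-binding.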
# [2] = biological target: Fuc(a1-2)Gal(b1-4)Glc6S
# Summary of the method: as §1
# [3] = biological target: Fuc(a1-2)Gal(b1-4)GlcNAc
# Summary of the method: as §1
# [4] = biological target: Fuc(a1-2)Gal(b1-4)GlcNAc6S
# Summary of the method: as §1
# [5] = biological target: Fuc(a1-2)Gal(b1-4)[Fuc(a1-3)]GlcNAc
# Summary of the method: as §1
# [6] = biological target: Fuc(a1-2)Gal(b1-4)[Fuc(a1-3)]GlcNAc(b1-3)Gal(b1-4)[Fuc(a1-3)]GlcNAc
# Summary of the method: as §1
# [7] = biological target: Fuc(a1-2)Gal(b1-4)[Fuc(a1-3)]GlcNAc(b1-3)Gal(b1-4)[Fuc(a1-3)]GlcNAc(b1-3)Gal(b1-4)[Fuc(a1-3)]GlcNAc
# Summary of the method: as §1
# [8] = biological target: Fuc(a1-2)Gal6S(b1-4)Glc
# Summary of the method: as §1
# [9] = biological target: Fuc(a1-2)[Gal(a1-3)]Gal(b1-4)Glc
# Summary of the method: as §1
# [10] = biological target: Fuc(a1-2)[GalNAc(a1-3)]Gal
# Summary of the method: as §1
# [11] = biological target: Fuc(a1-2)[GalNAc(a1-3)]Gal(b1-3)GlcNAc(b1-2)Man(a1-3)[Fuc(a1-2)[GalNAc(a1-3)]Gal(b1-3)GlcNAc(b1-2)Man(a1-6)]Man(b1-4)GlcNAc(b1-4)GlcNAc
# Summary of the method: as §1
# [12] = biological target: Fuc(a1-3)GlcNAc
# Summary of the method: as §1
# [13] = biological target: Fuc(a1-3)[Gal3S(b1-4)]GlcNAc
# Summary of the method: as §1
# [14] = biological target: Fuc(a1-4)GlcNAc
# Summary of the method: as §1
# [15] = biological target: Gal(a1-3)Gal(b1-3)GlcNAc
# Summary of the method: as §1
# [16] = biological target: Gal(a1-3)Gal(b1-4)[Fuc(a1-3)]GlcNAc(b1-2)Man(a1-3)[Gal(a1-3)Gal(b1-4)[Fuc(a1-3)]GlcNAc(b1-2)Man(a1-6)]Man(b1-4)GlcNAc(b1-4)GlcNAc
# Summary of the method: as §1
# [17] = biological target: Gal(a1-3)[Gal(a1-4)]Gal(b1-4)GlcNAc
# Summary of the method: as §1
# [18] = biological target: Gal(a1-4)GlcNAc
# Summary of the method: as §1
# [19] = biological target: Gal(b1-3)GalNAc
# Summary of the method: as §1
# [20] = biological target: Gal(b1-4)Glc
# Summary of the method: as §1
# [21] = biological target: Gal(b1-4)GlcNAc(b1-2)[Gal(b1-4)GlcNAc(b1-6)]Man(a1-6)[Gal(b1-4)GlcNAc(b1-2)Man(a1-3)]Man(b1-4)GlcNAc(b1-4)GlcNAc
# Summary of the method: as §1
# [22] = biological target: Gal(b1-4)GlcNAc(b1-3)Gal(b1-4)Glc
# Summary of the method: as §1
# [23] = biological target: Gal(b1-4)GlcNAc(b1-3)GalNAc
# Summary of the method: as §1
# [24] = biological target: Gal(b1-4)GlcNAc(b1-3)[Gal(b1-4)GlcNAc(b1-6)]GalNAc
# Summary of the method: as §1
# [25] = biological target: Gal3S(b1-3)GalNAc
# Summary of the method: as §1
# [26] = biological target: Gal3S(b1-4)[Fuc(a1-3)]Glc
# Summary of the method: as §1
# [27] = biological target: Gal3S6S(b1-4)GlcNAc6S
# Summary of the method: as §1
# [28] = biological target: Gal6S(b1-3)GlcNAc6S
# Summary of the method: as §1
# [29] = biological target: GalNAc(a1-3)Gal
# Summary of the method: as §1
# [30] = biological target: GalNAc(a1-3)GalNAc(a1-3)Gal(a1-4)Gal(b1-4)GlcNAc
# Summary of the method: as §1
# [31] = biological target: GalNAc(a1-3)GalNAc(b1-3)Gal(a1-4)Gal(b1-4)GlcNAc
# Summary of the method: as §1
# [32] = biological target: GlcA(b1-3)GlcNAc
# Summary of the method: as §1
# [33] = biological target: GlcNAc(a1-4)Gal(b1-3)GlcNAc
# Summary of the method: as §1
# [34] = biological target: GlcNAc(a1-4)Gal(b1-4)GalNAc
# Summary of the method: as §1
# [35] = biological target: Kdn(a2-3)Gal(b1-4)GlcNAc
# Summary of the method: as §1
# [36] = biological target: Man(a1-2)Man(a1-6)[Man(a1-3)]Man(a1-6)[Man(a1-2)Man(a1-2)Man(a1-3)]Man(b1-4)GlcNAc(b1-4)GlcNAc
# Summary of the method: as §1
# [37] = biological target: Neu5Ac(a2-3)Gal(b1-3)GalNAc
# Summary of the method: as §1
# [38] = biological target: Neu5Ac(a2-3)Gal(b1-3)GalNAc(b1-4)[Neu5Ac(a2-8)Neu5Ac(a2-3)]Gal(b1-4)Glc
# Summary of the method: as §1
# [39] = biological target: Neu5Ac(a2-6)Gal(b1-3)GlcNAc(b1-3)[Gal(b1-4)GlcNAc(b1-6)]Gal(b1-4)Glc
# Summary of the method: as §1
# [40] = biological target: Neu5Ac(a2-6)GalNAc
# Summary of the method: as §1
# [41] = biological target: Neu5Ac(b2-6)Gal(b1-4)GlcNAc
# Summary of the method: as §1
binder,measurement,setting,value
"AFL (Aspergillus fumigatus), Q4WW81 (protein) STPGAQQVLFRTGIAAVNLTNHLRVYFQDVYGSIRESLYEGSWANGTEKNVIGNAKLGSPVAATSKELKHIRVYTLTEGNTLQEFAYDSGTGWYNGGLGGAKFQVAPYSRIAAVFLAGTDALQLRIYAQKPDNTIQEYMWNGDGWKEGTNLGGALPGTGIGATSFRYTDYNGPSIRIWFQTDDLKLVQRAYDPHKGWYPDLVTIFDRAPPRTAIAATSFGAGNSSIYMRIYFVNSDNTIWQVCWDHGKGYHDKGTITPVIQGSEVAIISWGSFANNGPDLRLYFQNGTYISAVSEWVWNRAHGSQLGRSALPPA",glycan array binding signal (z-score),[1],-0.22
same,glycan array binding signal (z-score),[2],3.64
same,glycan array binding signal (z-score),[3],2.94
same,glycan array binding signal (z-score),[4],3.17
same,glycan array binding signal (z-score),[5],4.58
same,glycan array binding signal (z-score),[6],3.88
same,glycan array binding signal (z-score),[7],4.31
same,glycan array binding signal (z-score),[8],3.41
same,glycan array binding signal (z-score),[9],-0.359
same,glycan array binding signal (z-score),[10],1.73
same,glycan array binding signal (z-score),[11],-0.374
same,glycan array binding signal (z-score),[12],3.8
same,glycan array binding signal (z-score),[13],0.994
same,glycan array binding signal (z-score),[14],3.56
same,glycan array binding signal (z-score),[15],-0.384
same,glycan array binding signal (z-score),[16],-0.087
same,glycan array binding signal (z-score),[17],-0.382
same,glycan array binding signal (z-score),[18],-0.385
same,glycan array binding signal (z-score),[19],-0.383
same,glycan array binding signal (z-score),[20],-0.383
same,glycan array binding signal (z-score),[21],-0.356
same,glycan array binding signal (z-score),[22],-0.386
same,glycan array binding signal (z-score),[23],-0.386
same,glycan array binding signal (z-score),[24],-0.382
same,glycan array binding signal (z-score),[25],-0.387
same,glycan array binding signal (z-score),[26],0.328
same,glycan array binding signal (z-score),[27],-0.381
same,glycan array binding signal (z-score),[28],-0.385
same,glycan array binding signal (z-score),[29],-0.386
same,glycan array binding signal (z-score),[30],-0.4
same,glycan array binding signal (z-score),[31],-0.377
same,glycan array binding signal (z-score),[32],-0.361
same,glycan array binding signal (z-score),[33],-0.377
same,glycan array binding signal (z-score),[34],-0.384
same,glycan array binding signal (z-score),[35],-0.381
same,glycan array binding signal (z-score),[36],-0.376
same,glycan array binding signal (z-score),[37],-0.385
same,glycan array binding signal (z-score),[38],-0.382
same,glycan array binding signal (z-score),[39],-0.383
same,glycan array binding signal (z-score),[40],-0.383
same,glycan array binding signal (z-score),[41],-0.388
